Article PMC5540273 (PLoS ONE, 2017)
Where two headings read alike, the source gives them in different places.

Columns and labels:
YES = system: T1, YES; conditions: concentration: 1 μM, replicates: in singlicate; n = 1
T1 construct: gene YES1

YSK1 = system: T2, YSK1; conditions: concentration: 1 μM, replicates: in singlicate; n = 1
T2 construct: gene STK25

YSK4 = system: T3, YSK4; conditions: concentration: 1 μM, replicates: in singlicate; n = 1
T3 construct: gene MAP3K19

ZAK = conditions: concentration: 1 μM, replicates: in singlicate; n = 1
ZAP70 = conditions: concentration: 1 μM, replicates: in singlicate; n = 1
p38-alpha = system: T4, p38-alpha; conditions: n = 1
T4 construct: gene MAPK14

p38-beta = system: T5, p38-beta; conditions: concentration: 1 μM, replicates: in singlicate; n = 1
T5 construct: gene MAPK11

p38-delta = conditions: concentration: 1 μM, replicates: in singlicate; n = 1
p38-gamma = system: T6, p38-gamma; conditions: concentration: 1 μM, replicates: in singlicate; n = 1
T6 construct: gene MAPK12

[1] = concentration: 1 μM, replicates: in singlicate
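Also: KINOMEscan kinase panel screen.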

| SMILES | %Inh (YES) [%] | %Inh (YSK1) [%] | %Inh (YSK4) [%] | %Inh (ZAK) [%] | %Inh (ZAP70) [%] | %Inh (p38-alpha; [1]) [%] | %Inh (p38-beta) [%] | %Inh (p38-delta) [%] | %Inh (p38-gamma) [%] | %Inh (p38-alpha; 1 µM) [%] |
| --- | --- | --- | --- | --- | --- | --- | --- | --- | --- | --- |
| Nc1ncnc2[nH]c(-c3ccccc3)nc12 [AH5015] | 18 | 0 | 94.4 | 33 | 0 | 0 | 0 | 6 | 0 |  |
| COc1ccccc1-c1ccc2c(NC(=O)C3CC3)n[nH]c2n1 [SB-711239] | 0 | 0 | 0 | 0 | 13 | 26 | 9 | 6 | 2 |  |
| COc1ccc(Nc2nccc(NCCNC(=O)Nc3ccccc3F)n2)cc1 [GSK1379901] | 23 | 0 | 45 | 37 | 5 | 20 | 0 | 38 | 10 |  |
| Cc1c(Cn2ccn3c(=O)cc(N4CCOCC4)nc23)cccc1C(F)(F)F [GSK2289044] | 3 | 0 | 43 | 8 | 0 | 0 | 0 | 12 | 12 |  |
| Cc1cccc(-c2nc(Nc3cccc(C(N)=O)c3)c3ccccc3n2)n1 [GW876019] | 19 | 12 | 0 | 0 | 0 | 0 | 34 | 16 | 58 |  |
| Cl.NC(=O)c1cccc(Nc2nccc(Nc3ccc(Oc4cccc(Cl)c4)c(Cl)c3)n2)c1 [GW659008] | 54 | 0 | 0 | 53 | 0 | 8 | 0 | 38 | 0 |  |
| Cn1cncc1-c1ccc2ncnc(Nc3ccc(OCc4ccccc4)cc3)c2c1 [GW320571] | 26 | 0 | 1 | 17 | 0 | 0 | 2 | 21 | 0 |  |
| O=C(Nc1ccccc1)Nc1cccc(Oc2ccc3nccn3n2)c1 | 0 | 0 | 87 | 35 | 0 | 0 | 0 | 0 | 19 |  |
| Cc1ccccc1-n1cnc2c(N)ncnc21 [SKF-97510] | 11 | 9 | 0 | 9 | 0 | 0 | 0 | 0 | 15 |  |
| COC(=O)c1c(-c2ccccc2)c2cc(C(=O)O)ccc2c(=O)n1Cc1ccccc1 | 0 | 0 | 0 | 0 | 31 | 24 | 19 | 21 | 0 |  |
| CCn1c(-c2cccnc2O)nc2cnccc21 [SB-736715] | 0 | 0 | 0 | 0 | 0 | 0 | 0 | 8 | 0 |  |
| O=S(=O)(c1ccc(-c2ccnc3[nH]ccc23)cc1)N1CCCC1 [GSK846226] | 8 | 21 | 63 | 0 | 0 | 6 | 0 | 11 | 6 |  |
| COc1ccccc1CNC(=O)c1cc(C(=O)c2ccccc2C)c[nH]1 [GSK364507] | 16 | 0 | 28 | 24 | 13 |  | 0 | 39 | 0 | 93.3 |
| COc1ccc(C2=C(Nc3cccc(C(=O)O)c3)C(=O)NC2=O)cc1 [SB-390765] | 11 | 0 | 0 | 13 | 0 | 4 | 6 | 2 | 29 |  |
| COc1cc2ncnc(Nc3ccc4nc(-c5ccccc5)[nH]c4c3)c2cc1OC.Cl [GW282450] | 5 | 6 | 35 | 0 | 0 | 1 | 0 | 36 | 0 |  |
| O=C(Nc1ccc2c(c1)OCO2)NC1CCN(c2ccnc(Nc3ccc(F)cc3)n2)C1 (stereo not drawn) [GSK1379724] | 0 | 0 | 39 | 28 | 0 | 0 | 0 | 37 | 0 |  |
| CC(C)(C)c1ccc(C(=O)Nc2cn3cc(-c4cccnc4)ccc3n2)cc1 | 10 | 1 | 66 | 19 | 0 | 1 | 30 | 46 | 21 |  |
| CCn1c(-c2ccccn2)nc2cnccc21 [SB-736398] | 3 | 100 | 44 | 5 | 6 | 0 | 0 | 23 | 0 |  |

| SMILES | %Inh (YES) [%] | %Inh (YSK1) [%] | %Inh (YSK4) [%] | %Inh (ZAK) [%] | %Inh (ZAP70) [%] | %Inh (p38-alpha; [1]) [%] | %Inh (p38-beta) [%] | %Inh (p38-delta) [%] | %Inh (p38-gamma) [%] | %Inh (p38-alpha; 1 µM) [%] |
| --- | --- | --- | --- | --- | --- | --- | --- | --- | --- | --- |
| Clc1cc(Cl)cc(Nc2ccnc(Nc3cc(Cl)cc(Cl)c3)n2)c1 [GSK175726] | 20 | 3 | 0 | 2 | 0 | 26 | 0 | 12 | 40 |  |
| Nc1nc(-c2nccs2)c(-c2ccnc3ccccc23)s1 [GW693542] | 17 | 10 | 28 | 39 | 0 | 0 | 0 | 22 | 30 |  |
| Cc1cccc(-c2nc(C)cc(Nc3ccncc3)n2)n1 [GSK257997] | 15 | 8 | 0 | 0 | 0 | 9 | 0 | 51 | 6 |  |
| COc1cc2nccc(Nc3ccc(NC(=O)c4ccc(C)cc4)c(O)c3)c2cc1OC.Cl [GW440132] | 17 | 20 | 9 | 23 | 0 | 0 | 0 | 23 | 0 |  |
| CS(=O)(=O)c1ccc(-c2nc3n(c2-c2ccncc2)CCC3)cc1 [SKF-105942] | 33 | 5 | 1 | 0 | 0 | 0 | 0 | 31 | 14 |  |
| COc1cccc(-c2cc(-c3c[nH]nc3-c3ccccn3)ccn2)c1 [GW680338] | 0 | 0 | 0 | 0 | 10 | 27 | 7 | 20 | 0 |  |
| Cn1ccc2ncnc(Oc3cccc(C(=O)Nc4ccccc4)c3)c21 | 1 | 0 | 1 | 0 | 0 | 0 | 6 | 3 | 0 |  |
| O=C(Nc1n[nH]c2cc(-c3cccc(F)c3F)ccc12)C1CC1 [SB-733894] | 0 | 0 | 74 | 0 | 60 | 0 | 2 | 0 | 24 |  |
| Cn1ccc2ncnc(Oc3ccc(Nc4nc5ccccc5[nH]4)cc3)c21 | 0 | 0 | 14 | 0 | 0 | 5 | 0 | 16 | 0 |  |
| Cc1cc(NCC(c2ccccc2)c2ccccc2)nc(NCc2ccc(C(F)(F)F)cc2)n1 [GW497681] | 0 | 0 | 13 | 0 | 7 | 7 | 0 | 45 | 0 |  |
| Cn1ccc2ncnc(Oc3ccc(NC(=O)Nc4ccccc4)cc3)c21 | 0 | 0 | 93.1 | 0 | 0 | 0 | 0 | 6 | 0 |  |
| COC(=O)c1c(-c2ccccc2)c2cc(OC)ccc2c(=O)n1Cc1ccccc1 | 0 | 1 | 0 | 20 | 0 | 36 | 7 | 42 | 0 |  |
| Cc1cccc(-c2nc(Nc3ccc4[nH]ncc4c3)c3ccccc3n2)n1 [GW857175] | 13 | 0 | 19 | 0 | 31 | 0 | 32 | 0 | 50 |  |
| CC(=O)Nc1nc2cnc(Nc3cc(NC(=O)c4cccc(CCC#N)c4)ccc3C)nc2s1 | 3 | 0 | 19 | 0 | 0 | 77 | 17 | 16 | 32 |  |
| Cc1ccc(NC(=O)Nc2cc(C(C)(C)C)nn2-c2ccccc2)cc1 [GSK1014915] | 9 | 0 | 19 | 26 | 0 | 99.7 | 87 | 54 | 50 |  |
| COc1ccc2nc(-c3cccc(C)n3)nc(Nc3ccncc3)c2c1 [GSK204919] | 13 | 0 | 13 | 0 | 0 | 58 | 0 | 12 | 0 |  |
| CCCc1ccc(S(=O)(=O)NC2CCN(c3ccnc(Nc4ccc(F)cc4)n3)C2)cc1 (stereo not drawn) [GSK1379715] | 22 | 100 | 31 | 67 | 0 | 3 | 0 | 29 | 0 |  |
